Several values for one entry are separate records, joined by “and”; a condition that tells them apart may be missing. Identical values can stand only once. The panel holds about 83,000 compounds, 20% with a hit somewhere; the sample as a whole holds those more often.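 Growth was measured after 48 h exposure to one concentration of compound in 96-well plates. Values under 10 count as active.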 Activity calls are given as the source filed them.
Assays:
Assay in all cases: NCI-60 one-dose screen, 48 h (100 = growth as untreated, 0 = no growth, -100 = all killed)
Conditions in all cases: 10 µM unless noted
EKVX NSCLC = system: EKVX NSCLC
SN12C renal = system: SN12C renal
UO-31 renal = system: UO-31 renal
ACHN renal = system: ACHN renal
CAKI-1 renal = system: CAKI-1 renal
A498 renal = system: A498 renal
CCRF-CEM leukemia = system: CCRF-CEM leukemia
MOLT-4 leukemia = system: MOLT-4 leukemia
SR leukemia = system: SR leukemia
OVCAR-8 ovarian = system: OVCAR-8 ovarian
OVCAR-5 ovarian = system: OVCAR-5 ovarian
OVCAR-4 ovarian = system: OVCAR-4 ovarian
SK-OV-3 ovarian = system: SK-OV-3 ovarian
IGROV1 ovarian = system: IGROV1 ovarian
OVCAR-3 ovarian = system: OVCAR-3 ovarian
HS 578T breast = system: HS 578T breast
NCI/ADR-RES ovarian = system: NCI/ADR-RES ovarian
TK-10 renal = system: TK-10 renal
RPMI-8226 leukemia = system: RPMI-8226 leukemia

Row | SMILES | growth (EKVX NSCLC) | growth (SN12C renal) | growth (UO-31 renal) | growth (ACHN renal) | growth (CAKI-1 renal) | growth (A498 renal) | growth (CCRF-CEM leukemia) | growth (MOLT-4 leukemia) | growth (SR leukemia) | growth (OVCAR-8 ovarian) | growth (OVCAR-5 ovarian) | growth (OVCAR-4 ovarian) | growth (SK-OV-3 ovarian) | growth (IGROV1 ovarian) | growth (OVCAR-3 ovarian) | growth (HS 578T breast) | growth (NCI/ADR-RES ovarian) | growth (TK-10 renal) | growth (RPMI-8226 leukemia)
1 | Cc1ccc(C(=O)c2ccc(C)cc2)cc1 | 92.6% (inactive) and 101% (inactive) | 92.6% (inactive) and 103% (inactive) | 76.9% (inactive) and 98.3% (inactive) | 99.8% (inactive) and 107% (inactive) | 93.4% (inactive) | 96.4% (inactive) and 111% (inactive) | 91.6% (inactive) and 93.3% (inactive) | 82.5% (inactive) and 97.8% (inactive) | 84.3% (inactive) and 110% (inactive) | 94.3% (inactive) and 109% (inactive) | 103% (inactive) | 87.2% (inactive) and 117% (inactive) | 101% (inactive) and 107% (inactive) | 86.3% (inactive) and 99% (inactive) | 99.1% (inactive) and 105% (inactive) | 101% (inactive) | 93% (inactive) |  | 
2 | CCOC(C)=N | 134% (inactive) | 105% (inactive) | 107% (inactive) | 104% (inactive) | 108% (inactive) | 120% (inactive) | 98.6% (inactive) | 94.6% (inactive) | 87.4% (inactive) | 109% (inactive) | 102% (inactive) | 100% (inactive) | 97% (inactive) | 151% (inactive) | 110% (inactive) | 150% (inactive) | 109% (inactive) | 107% (inactive) | 92.7% (inactive)
3 | Cc1cc(=NO)cc(C)n1O | 105% (inactive) | 100% (inactive) | 101% (inactive) | 117% (inactive) | 109% (inactive) | 93.9% (inactive) | 80.9% (inactive) | 96.6% (inactive) | 72.5% (inactive) | 111% (inactive) | 117% (inactive) | 106% (inactive) | 104% (inactive) | 114% (inactive) | 104% (inactive) |  | 114% (inactive) | 84.7% (inactive) | 103% (inactive)
4 | N#Cc1c(N)nc2c(c(-c3ccc(Cl)cc3)nn2-c2ccccc2)c1C#N | 83% [100 µM] (inactive) | 105% [100 µM] (inactive) | 96.6% [100 µM] (inactive) | 86.9% [100 µM] (inactive) | 108% [100 µM] (inactive) | 113% [100 µM] (inactive) | 98.9% [100 µM] (inactive) | 114% [100 µM] (inactive) | 104% [100 µM] (inactive) | 99.8% [100 µM] (inactive) | 123% [100 µM] (inactive) | 111% [100 µM] (inactive) | 94.8% [100 µM] (inactive) | 99.2% [100 µM] (inactive) | 122% [100 µM] (inactive) | 83.9% [100 µM] (inactive) | 101% [100 µM] (inactive) | 128% [100 µM] (inactive) | 108% [100 µM] (inactive)
5 | O=S(=O)(O)c1ccc2cc(O)ccc2c1 |  | 105% (inactive) | 95.1% (inactive) |  |  | 78.8% (inactive) | 109% (inactive) | 103% (inactive) | 101% (inactive) | 102% (inactive) | 107% (inactive) | 112% (inactive) | 104% (inactive) | 109% (inactive) | 112% (inactive) | 104% (inactive) |  | 99.7% (inactive) | 106% (inactive)
6 | O=C(O)c1c2c(nc3ccccc13)Cc1ccccc1-2 | 104% (inactive) and 72.5% (inactive) | 108% (inactive) and 87% (inactive) | 73.6% (inactive) and 63.6% (inactive) | 103% (inactive) and 101% (inactive) | 98% (inactive) and 86.2% (inactive) | 78.5% (inactive) and 95.6% (inactive) | 91.1% (inactive) and 77.3% (inactive) | 96.2% (inactive) and 114% (inactive) | 94.9% (inactive) and 98% (inactive) | 96.3% (inactive) and 96.2% (inactive) | 109% (inactive) and 88.1% (inactive) | 116% (inactive) and 97.6% (inactive) | 99.7% (inactive) and 102% (inactive) | 121% (inactive) and 85.6% (inactive) | 102% (inactive) and 95.6% (inactive) | 94.1% (inactive) and 84.2% (inactive) | 107% (inactive) and 95.7% (inactive) | 114% (inactive) and 101% (inactive) | 97% (inactive) and 84.1% (inactive)
7 | N#Cc1ccc(/C=C/C(=O)c2ccccc2)cc1 | 95.9% (inactive) and 111% (inactive) | 96.2% (inactive) and 92.6% (inactive) | -37.5% (active) | 112% (inactive) and 92.9% (inactive) |  | 112% (inactive) and 84.1% (inactive) | 17.6% (inactive) and 3.61% (active) | -35.1% (active) and 29.4% (inactive) | -63.9% (active) | 98.9% (inactive) and 98.8% (inactive) | 108% (inactive) and 91.1% (inactive) | 95.2% (inactive) and 103% (inactive) | 123% (inactive) and 106% (inactive) |  | 55.4% (inactive) and 75.5% (inactive) | 128% (inactive) and 102% (inactive) | 111% (inactive) and 95.8% (inactive) |  | -35.6% (active) and -54.9% (active)
